Test results from the supplement of paper PMC6411743.
± gives the standard deviation of the averaged measurements. About 6,500 targets were measured; listed, in parts, are those with the largest changes and a random draw of the rest.

How the values were obtained:
Assay in all cases: NP40-soluble protein abundance relative to vehicle (solubility fold change) (ratio); higher = more soluble protein in presence of ATP
[1] = target: T1, UniProt O95983|O95983-2|K7EIE8
T1 sequence (whole entry): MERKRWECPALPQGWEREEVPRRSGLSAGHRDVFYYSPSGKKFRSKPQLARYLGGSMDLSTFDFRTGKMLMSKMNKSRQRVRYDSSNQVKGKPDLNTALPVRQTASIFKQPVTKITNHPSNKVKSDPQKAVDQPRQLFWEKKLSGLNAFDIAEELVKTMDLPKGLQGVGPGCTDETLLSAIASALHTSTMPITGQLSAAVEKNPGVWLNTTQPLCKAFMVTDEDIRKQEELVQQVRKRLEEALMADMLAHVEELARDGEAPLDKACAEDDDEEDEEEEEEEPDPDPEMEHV
Method in brief: (§1)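 Jurkat crude lysate prepared with a Dounce homogeniser was treated at eight concentrations spanning 0.1 to 10 mM, 10 min at room temperature then 3 min at 37 °C. Solubilisation with 0.8% NP40 and benzonase and ultracentrifugation preceded TMT labelling of the supernatant for LC-MS/MS. Fold change against the detergent-processed vehicle was determined per replicate from vsn-normalised intensities, across three independent experiments.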

UniProt P11177|P11177-2 = target: T2, UniProt P11177|P11177-2
T2 sequence (whole entry): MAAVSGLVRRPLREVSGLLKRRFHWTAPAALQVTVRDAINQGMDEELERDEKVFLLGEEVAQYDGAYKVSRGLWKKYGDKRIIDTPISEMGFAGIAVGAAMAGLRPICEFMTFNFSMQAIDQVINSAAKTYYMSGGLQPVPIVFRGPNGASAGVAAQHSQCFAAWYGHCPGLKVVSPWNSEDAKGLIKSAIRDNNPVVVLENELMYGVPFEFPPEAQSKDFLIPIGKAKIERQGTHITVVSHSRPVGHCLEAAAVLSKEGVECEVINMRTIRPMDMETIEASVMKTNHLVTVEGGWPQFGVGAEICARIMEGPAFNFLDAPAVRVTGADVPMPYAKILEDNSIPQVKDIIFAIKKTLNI
Method in brief: as §1

[2] = target: T3, UniProt P29728-2|A0A087X0V5|P29728
T3 sequence (whole entry): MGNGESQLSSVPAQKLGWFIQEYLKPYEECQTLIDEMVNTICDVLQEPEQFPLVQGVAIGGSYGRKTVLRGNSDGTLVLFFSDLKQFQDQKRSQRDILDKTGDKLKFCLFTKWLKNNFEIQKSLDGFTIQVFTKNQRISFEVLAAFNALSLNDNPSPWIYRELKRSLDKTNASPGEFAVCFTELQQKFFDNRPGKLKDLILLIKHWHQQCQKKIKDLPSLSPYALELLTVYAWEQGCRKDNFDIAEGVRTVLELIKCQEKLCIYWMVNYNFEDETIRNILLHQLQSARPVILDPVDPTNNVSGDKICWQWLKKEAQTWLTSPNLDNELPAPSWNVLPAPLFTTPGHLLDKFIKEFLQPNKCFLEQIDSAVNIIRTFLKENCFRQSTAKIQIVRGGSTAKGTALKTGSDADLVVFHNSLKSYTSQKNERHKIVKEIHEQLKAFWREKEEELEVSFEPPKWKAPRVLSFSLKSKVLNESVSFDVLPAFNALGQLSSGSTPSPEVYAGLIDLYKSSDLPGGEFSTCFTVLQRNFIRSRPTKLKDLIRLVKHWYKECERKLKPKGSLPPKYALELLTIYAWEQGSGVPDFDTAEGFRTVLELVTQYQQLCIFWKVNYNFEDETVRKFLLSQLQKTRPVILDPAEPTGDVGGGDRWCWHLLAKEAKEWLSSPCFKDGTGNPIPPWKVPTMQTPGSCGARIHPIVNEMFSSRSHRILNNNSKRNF
Method in brief: as §1

[3] = target: T4, UniProt P52594|P52594-2|P52594-3|P52594-4
T4 sequence (whole entry): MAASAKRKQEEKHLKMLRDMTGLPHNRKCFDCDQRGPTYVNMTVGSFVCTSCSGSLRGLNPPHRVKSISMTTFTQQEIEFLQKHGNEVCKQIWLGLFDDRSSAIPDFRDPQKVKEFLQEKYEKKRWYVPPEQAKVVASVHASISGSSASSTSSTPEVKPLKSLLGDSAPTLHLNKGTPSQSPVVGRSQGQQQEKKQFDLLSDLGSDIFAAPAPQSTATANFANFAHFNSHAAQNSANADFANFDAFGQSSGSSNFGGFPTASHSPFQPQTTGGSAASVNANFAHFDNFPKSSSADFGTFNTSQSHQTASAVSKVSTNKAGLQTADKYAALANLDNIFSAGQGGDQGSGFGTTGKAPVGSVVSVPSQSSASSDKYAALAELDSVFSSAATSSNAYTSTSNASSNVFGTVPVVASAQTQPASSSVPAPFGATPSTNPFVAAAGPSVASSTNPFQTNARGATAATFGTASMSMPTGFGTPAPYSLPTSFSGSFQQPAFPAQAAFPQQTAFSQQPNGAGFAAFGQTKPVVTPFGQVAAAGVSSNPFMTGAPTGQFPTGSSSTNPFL
Method in brief: as §1

UniProt P52757|P52757-9 = target: T5, UniProt P52757|P52757-9
T5 sequence (whole entry): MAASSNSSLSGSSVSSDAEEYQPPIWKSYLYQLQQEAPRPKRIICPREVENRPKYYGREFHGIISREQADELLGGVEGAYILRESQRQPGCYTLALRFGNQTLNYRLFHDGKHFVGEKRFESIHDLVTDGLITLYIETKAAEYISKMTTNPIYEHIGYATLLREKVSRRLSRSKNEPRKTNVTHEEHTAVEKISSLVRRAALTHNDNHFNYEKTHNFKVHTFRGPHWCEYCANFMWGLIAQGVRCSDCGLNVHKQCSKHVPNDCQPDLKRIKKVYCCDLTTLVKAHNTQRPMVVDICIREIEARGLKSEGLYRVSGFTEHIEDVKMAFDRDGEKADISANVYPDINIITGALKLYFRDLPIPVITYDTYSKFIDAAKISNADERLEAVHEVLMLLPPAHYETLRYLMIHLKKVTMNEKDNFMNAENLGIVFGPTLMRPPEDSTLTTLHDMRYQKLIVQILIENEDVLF
Method in brief: as §1

UniProt Q02040 = target: T6, UniProt Q02040
T6 sequence (whole entry): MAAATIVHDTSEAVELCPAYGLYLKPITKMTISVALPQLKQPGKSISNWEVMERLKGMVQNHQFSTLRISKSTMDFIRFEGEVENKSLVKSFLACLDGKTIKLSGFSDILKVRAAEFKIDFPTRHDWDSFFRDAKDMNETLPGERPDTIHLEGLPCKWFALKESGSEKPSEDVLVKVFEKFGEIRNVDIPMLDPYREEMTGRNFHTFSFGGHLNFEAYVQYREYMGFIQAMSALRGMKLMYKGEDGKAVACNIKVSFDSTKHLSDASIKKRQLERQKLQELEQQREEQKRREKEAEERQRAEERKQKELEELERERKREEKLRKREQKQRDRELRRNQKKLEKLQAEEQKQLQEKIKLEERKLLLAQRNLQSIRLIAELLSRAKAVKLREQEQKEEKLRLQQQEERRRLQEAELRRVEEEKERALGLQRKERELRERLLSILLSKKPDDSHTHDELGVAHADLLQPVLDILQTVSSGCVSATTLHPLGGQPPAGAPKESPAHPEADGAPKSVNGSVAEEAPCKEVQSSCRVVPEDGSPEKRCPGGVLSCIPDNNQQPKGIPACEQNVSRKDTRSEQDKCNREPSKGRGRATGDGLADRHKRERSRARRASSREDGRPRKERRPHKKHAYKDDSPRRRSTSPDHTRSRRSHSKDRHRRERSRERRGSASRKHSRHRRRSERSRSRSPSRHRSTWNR
Method in brief: as §1

YWHAZ = target: T7, YWHAZ (UniProt P63104)
T7 sequence (whole entry): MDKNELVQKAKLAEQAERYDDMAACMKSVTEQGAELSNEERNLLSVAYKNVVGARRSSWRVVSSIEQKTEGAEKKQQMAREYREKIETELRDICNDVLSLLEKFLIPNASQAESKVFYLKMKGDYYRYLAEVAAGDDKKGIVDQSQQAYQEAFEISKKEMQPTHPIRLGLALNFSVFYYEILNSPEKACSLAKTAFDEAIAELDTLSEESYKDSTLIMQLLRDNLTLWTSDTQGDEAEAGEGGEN
Method in brief: as §1

Nc1ncnc2c1ncn2[C@@H]1O[C@H](COP(=O)(O)OP(=O)(O)OP(=O)(O)O)[C@@H](O)[C@H]1O [adenosine triphosphate]
NP40-soluble protein abundance ([1]; concentration: 6mM): 1.02 ± 0.16
NP40-soluble protein abundance ([1]; concentration: 8mM): 1.01 ± 0.065
NP40-soluble protein abundance ([1]; concentration: 10mM): 0.92 ± 0.082
NP40-soluble protein abundance (UniProt P11177|P11177-2; concentration: 1mM): 1.14 ± 0.069
NP40-soluble protein abundance (UniProt P11177|P11177-2; concentration: 2mM): 1.04 ± 0.041
NP40-soluble protein abundance (UniProt P11177|P11177-2; concentration: 4mM): 1 ± 0.05
NP40-soluble protein abundance (UniProt P11177|P11177-2; concentration: 6mM): 1.02 ± 0.18
NP40-soluble protein abundance (UniProt P11177|P11177-2; concentration: 8mM): 1.05 ± 0.14
NP40-soluble protein abundance (UniProt P11177|P11177-2; concentration: 10mM): 1.02 ± 0.12
NP40-soluble protein abundance ([2]; concentration: 1mM): 1.73 ± 0.11
NP40-soluble protein abundance ([2]; concentration: 2mM): 1.65 ± 0.019
NP40-soluble protein abundance ([2]; concentration: 4mM): 1.7 ± 0.046
NP40-soluble protein abundance ([2]; concentration: 6mM): 1.55 ± 0.12
NP40-soluble protein abundance ([2]; concentration: 8mM): 1.74 ± 0.042
NP40-soluble protein abundance ([2]; concentration: 10mM): 1.68 ± 0.047
NP40-soluble protein abundance ([3]; concentration: 1mM): 0.945 ± 0.033
NP40-soluble protein abundance ([3]; concentration: 2mM): 0.961 ± 0.012
NP40-soluble protein abundance ([3]; concentration: 4mM): 0.963 ± 0.019
NP40-soluble protein abundance ([3]; concentration: 6mM): 0.987 ± 0.037
NP40-soluble protein abundance ([3]; concentration: 8mM): 0.93 ± 0.052
NP40-soluble protein abundance ([3]; concentration: 10mM): 0.918 ± 0.033
NP40-soluble protein abundance (UniProt P52757|P52757-9; concentration: 1mM): 0.952 ± 0.13
NP40-soluble protein abundance (UniProt P52757|P52757-9; concentration: 2mM): 0.971 ± 0.14
NP40-soluble protein abundance (UniProt P52757|P52757-9; concentration: 4mM): 1 ± 0.23
NP40-soluble protein abundance (UniProt P52757|P52757-9; concentration: 6mM): 0.948 ± 0.094
NP40-soluble protein abundance (UniProt P52757|P52757-9; concentration: 8mM): 0.989 ± 0.091
NP40-soluble protein abundance (UniProt P52757|P52757-9; concentration: 10mM): 0.983 ± 0.12
NP40-soluble protein abundance (UniProt Q02040; concentration: 1mM): 1.4 ± 0.24
NP40-soluble protein abundance (UniProt Q02040; concentration: 2mM): 1.56 ± 0.34
NP40-soluble protein abundance (UniProt Q02040; concentration: 4mM): 1.8 ± 0.45
NP40-soluble protein abundance (UniProt Q02040; concentration: 6mM): 2.02 ± 0.41
NP40-soluble protein abundance (UniProt Q02040; concentration: 8mM): 2.19 ± 0.54
NP40-soluble protein abundance (UniProt Q02040; concentration: 10mM): 2.43 ± 0.62
NP40-soluble protein abundance (YWHAZ; concentration: 1mM): 0.892 ± 0.2
NP40-soluble protein abundance (YWHAZ; concentration: 2mM): 0.94 ± 0.045
NP40-soluble protein abundance (YWHAZ; concentration: 4mM): 0.896 ± 0.025
NP40-soluble protein abundance (YWHAZ; concentration: 6mM): 0.918 ± 0.17
NP40-soluble protein abundance (YWHAZ; concentration: 8mM): 0.8927 ± 0.0068
NP40-soluble protein abundance (YWHAZ; concentration: 10mM): 0.819 ± 0.066
